Experimental findings from the supplement of paper PMC8699584 are described below.

SMILES strings stand for the structures. ± gives the standard deviation of the averaged measurements.

The test system of one experiment is Molm13. Kind of experiment: cell viability relative to DMSO control (bortezomib = 0%); higher = less growth inhibition. The conditions noted are these: 10 nM; 72 h. The method in brief: (§1)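 In duplicate runs, a library of 679 approved and investigational compounds in 384-well plates received acute myeloid leukemia cells at 1000 cells per well in 50 µL, with each compound at a single 10 nM dose for 72 h. CellTiter-Glo luminescence, read on an EnVision reader, served as the viability measure. Each plate was normalized by linear regression between DMSO-treated cells (100%) and positive-control-treated cells (0%).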

For a further experiment, the system named is Mv4-11. The experiment is described as above. The conditions noted are these: 10 nM; 72 h. The method in brief: as §1

Take `CC(C)Oc1ccc(C(=O)N[C@H](CNC(=O)CN(C)C)Cc2ccc(-c3cn4cccc([C@H](C)O)c4n3)cc2)cc1Cl`: the cell viability in the experiment with Molm13 is 110 ± 19%; in the experiment with Mv4-11, 121 ± 9.3%.

For the molecule `CCOC(=O)c1c2c3c(cccc3[nH]c1=O)C(=O)c1ccccc1-2`, the values for the cell viability with Molm13 and in the experiment with Mv4-11 were 124 ± 7.7% and 103 ± 19%, respectively.

For the molecule `CN1CCN(c2cccc(Nc3nc4c(-c5ccc(S(C)(=O)=O)cc5)cccn4n3)c2)CC1`, the cell viability in the experiment with Molm13 is 118 ± 14%; in the experiment with Mv4-11 it was 101 ± 7.2%.

Consider `Cc1cc(Nc2ncc(Cl)c(Nc3ccccc3S(=O)(=O)C(C)C)n2)c(OC(C)C)cc1C1CCNCC1` [LDK378(Ceritinib)], for which the cell viability in the experiment on Molm13 turned out to be 110 ± 4.9%; with Mv4-11 it was 103.8 ± 0.72%.

For the molecule `NS(=O)(=O)c1ccc(Nc2nc(OCC3CCCCC3)c3[nH]cnc3n2)cc1`, the cell viability with Molm13 stood at 104 ± 34%; in the experiment on Mv4-11 it was 109 ± 13%.

For `CCn1c(=O)c(-c2ccc(-c3cncs3)cc2Cl)cc2cnc(Nc3ccc(N4CCN(C)CC4)cc3)nc21`, the cell viability with Molm13 came to 106 ± 6.4%; in the experiment on Mv4-11, 111 ± 10%.

As for `CC1(COc2ccc3c(c2)ncn3-c2ccc3cccc(N4CCC(N)CC4)c3n2)COC1` [Crenolanib], the cell viability with Molm13 worked out at 14.9 ± 3.8%; with Mv4-11, 18.2 ± 5.8%.

For the molecule `Cc1ccc(-c2csc3ncnc(SCCC(=O)O)c23)cc1`, the cell viability in the experiment on Molm13 came out at 108 ± 3.3%; in the experiment on Mv4-11, 117 ± 10%.

On to `CCN1CCN(c2ccc(Nc3cc(N(C)C(=O)Nc4c(Cl)c(OC)cc(OC)c4Cl)ncn3)cc2)CC1`, for which the cell viability is 110 ± 17% with Molm13 and 106 ± 16% in the experiment with Mv4-11.

Turning to `O=C(c1cccc(Cl)c1F)N1CCN(Cc2cccc(Nc3nccs3)n2)CC1`, the cell viability in the experiment with Molm13 came to 95.9 ± 11%; in the experiment with Mv4-11, 115 ± 9.6%.

As for `CC[C@@H]1C(=O)N(C)c2cnc(Nc3ccc(C(=O)N[C@H]4CC[C@H](N5CCN(CC6CC6)CC5)CC4)cc3OC)nc2N1C(C)C` [Volasertib (BI 6727)], the cell viability worked out at 104.1 ± 0.8% in the experiment on Molm13 and 117 ± 15% with Mv4-11.

As to `CC(=O)CC(c1ccccc1)c1c(O)c2ccccc2oc1=O` (centres undefined) [Warfarin], the results for the cell viability with Molm13 and with Mv4-11 were 109 ± 8.2% and 103 ± 7%, respectively.

As a reminder, the cell viability is a read-out of living cells in per cent, often relative to untreated cells.
